# From PMC11006913
# Columns and labels:
# Assay in all cases: PBM; 200 nM protein, PBS
# Details in all cases: dsDNA, one strand shown
# CRX = CRX (Homo sapiens, UniProt O43186 26-111, E42D)
# HOXC9 [1] = target: HOXC9 (Homo sapiens, UniProt P31274 178-260)
# HOXC9 [2] = target: HOXC9 (Homo sapiens, UniProt P31274 178-260, R222W)
# MSX2 [3] = target: MSX2 (Homo sapiens, UniProt P35548 130-214, R199I)
# MSX2 [4] = target: MSX2 (Homo sapiens, UniProt P35548 130-214)
# MSX2 [5] = target: MSX2 (Homo sapiens, UniProt P35548 130-214, F161Y)
# HOXD13 [6] = target: HOXD13 (Homo sapiens, UniProt P35453 263-343, T313R)
# HOXD13 [7] = target: HOXD13 (Homo sapiens, UniProt P35453 263-343)
# HOXD13 [8] = target: HOXD13 (Homo sapiens, UniProt P35453 263-343, T313A)
# HOXA2 = HOXA2 (Homo sapiens, UniProt O43364 129-215, R185K)
# PROP1 [9] = target: PROP1 (Homo sapiens, UniProt O75360 56-141)
# PROP1 [10] = target: PROP1 (Homo sapiens, UniProt O75360 56-141, R99H)
# VAX1 [11] = target: VAX1 (Homo sapiens, UniProt Q5SQQ9 86-172)
# PROP1 [12] = target: PROP1 (Homo sapiens, UniProt O75360 56-141, F88S)
# VAX1 [13] = target: VAX1 (Homo sapiens, UniProt Q5SQQ9 86-172, T142I)
# VAX1 [14] = target: VAX1 (Homo sapiens, UniProt Q5SQQ9 86-172, K157R)
# ALX1 [15] = target: ALX1 (Homo sapiens, UniProt Q15699 118-204, L144V)
# ALX1 [16] = target: ALX1 (Homo sapiens, UniProt Q15699 118-204, L144R)
# ALX1 [17] = target: ALX1 (Homo sapiens, UniProt Q15699 118-204)
# Sequence of ALX1 (Homo sapiens, UniProt Q15699 118-204) (Q15699 118-204): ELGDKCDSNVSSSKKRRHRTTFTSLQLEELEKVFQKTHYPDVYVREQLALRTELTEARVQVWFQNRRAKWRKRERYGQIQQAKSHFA
# Sequence of VAX1 (Homo sapiens, UniProt Q5SQQ9 86-172, K157R) (Q5SQQ9 86-172 K157R): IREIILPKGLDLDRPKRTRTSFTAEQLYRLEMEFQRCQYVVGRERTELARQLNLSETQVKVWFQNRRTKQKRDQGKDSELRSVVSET
# Sequence of VAX1 (Homo sapiens, UniProt Q5SQQ9 86-172, T142I) (Q5SQQ9 86-172 T142I): as the sequence (Q5SQQ9 86-172 K157R) above, with T57I, R72K counted along it
# Sequence of MSX2 (Homo sapiens, UniProt P35548 130-214) (P35548 130-214): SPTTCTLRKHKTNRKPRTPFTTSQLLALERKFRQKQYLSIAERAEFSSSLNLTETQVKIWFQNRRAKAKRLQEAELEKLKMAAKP
# Sequence of MSX2 (Homo sapiens, UniProt P35548 130-214, F161Y) (P35548 130-214 F161Y): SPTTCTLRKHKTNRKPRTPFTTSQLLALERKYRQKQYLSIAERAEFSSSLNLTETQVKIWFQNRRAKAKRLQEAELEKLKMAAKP
# Sequence of MSX2 (Homo sapiens, UniProt P35548 130-214, R199I) (P35548 130-214 R199I): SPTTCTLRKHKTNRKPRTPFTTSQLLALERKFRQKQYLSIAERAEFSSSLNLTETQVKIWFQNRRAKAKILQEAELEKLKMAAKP
# Sequence of VAX1 (Homo sapiens, UniProt Q5SQQ9 86-172) (Q5SQQ9 86-172): as the sequence (Q5SQQ9 86-172 K157R) above, with R72K counted along it
# Sequence of PROP1 (Homo sapiens, UniProt O75360 56-141, F88S) (O75360 56-141 F88S): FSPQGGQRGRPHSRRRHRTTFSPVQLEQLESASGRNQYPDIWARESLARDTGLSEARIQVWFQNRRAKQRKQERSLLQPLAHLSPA
# Sequence of PROP1 (Homo sapiens, UniProt O75360 56-141, R99H) (O75360 56-141 R99H): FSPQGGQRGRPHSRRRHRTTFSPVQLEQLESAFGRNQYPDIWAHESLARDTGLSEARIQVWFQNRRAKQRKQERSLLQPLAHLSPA
# Sequence of PROP1 (Homo sapiens, UniProt O75360 56-141) (O75360 56-141): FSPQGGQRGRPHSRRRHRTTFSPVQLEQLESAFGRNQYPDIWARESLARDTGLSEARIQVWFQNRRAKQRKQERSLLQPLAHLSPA
# Sequence of HOXD13 (Homo sapiens, UniProt P35453 263-343) (P35453 263-343): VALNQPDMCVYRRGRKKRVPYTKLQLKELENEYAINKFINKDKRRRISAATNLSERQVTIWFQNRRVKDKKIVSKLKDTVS
# Sequence of CRX (O43186 26-111 E42D): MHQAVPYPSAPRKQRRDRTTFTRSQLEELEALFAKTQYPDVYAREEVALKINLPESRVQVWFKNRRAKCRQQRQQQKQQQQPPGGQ
# Sequence of HOXC9 (Homo sapiens, UniProt P31274 178-260, R222W) (P31274 178-260 R222W): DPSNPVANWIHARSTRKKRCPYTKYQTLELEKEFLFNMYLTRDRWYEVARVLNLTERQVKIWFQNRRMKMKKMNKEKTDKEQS
# Sequence of ALX1 (Homo sapiens, UniProt Q15699 118-204, L144V) (Q15699 118-204 L144V): as the sequence (Q15699 118-204) above, with L27V counted along it
# Sequence of ALX1 (Homo sapiens, UniProt Q15699 118-204, L144R) (Q15699 118-204 L144R): as the sequence (Q15699 118-204) above, with L27R counted along it
# Sequence of HOXD13 (Homo sapiens, UniProt P35453 263-343, T313R) (P35453 263-343 T313R): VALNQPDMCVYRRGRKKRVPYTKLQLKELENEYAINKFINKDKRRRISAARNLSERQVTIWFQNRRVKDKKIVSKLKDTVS
# Sequence of HOXD13 (Homo sapiens, UniProt P35453 263-343, T313A) (P35453 263-343 T313A): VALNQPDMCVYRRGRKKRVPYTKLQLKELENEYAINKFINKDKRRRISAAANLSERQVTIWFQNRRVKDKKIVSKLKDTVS
# Sequence of HOXA2 (O43364 129-215 R185K): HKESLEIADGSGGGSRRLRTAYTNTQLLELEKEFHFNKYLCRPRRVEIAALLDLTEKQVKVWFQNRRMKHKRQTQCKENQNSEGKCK
# Sequence of HOXC9 (Homo sapiens, UniProt P31274 178-260) (P31274 178-260): as the sequence (P31274 178-260 R222W) above, with W45R counted along it
sequence,measurement,setting,value
AACTAATC,binding signal,CRX,"12.7 upbm affinity estimate (log intensity, higher = more binding, comparable within an allelic series)"
GCTCTTAA,binding signal,HOXC9 [1],"11 upbm affinity estimate (log intensity, higher = more binding, comparable within an allelic series)"
same,binding signal,HOXC9 [2],"10.2 upbm affinity estimate (log intensity, higher = more binding, comparable within an allelic series)"
CCACTGGC,binding signal,MSX2 [3],"9.65 upbm affinity estimate (log intensity, higher = more binding, comparable within an allelic series)"
same,binding signal,MSX2 [4],"9.69 upbm affinity estimate (log intensity, higher = more binding, comparable within an allelic series)"
same,binding signal,MSX2 [5],"9.68 upbm affinity estimate (log intensity, higher = more binding, comparable within an allelic series)"
AGGCGTGA,binding signal,MSX2 [3],"9.57 upbm affinity estimate (log intensity, higher = more binding, comparable within an allelic series)"
same,binding signal,MSX2 [4],"9.37 upbm affinity estimate (log intensity, higher = more binding, comparable within an allelic series)"
same,binding signal,MSX2 [5],"9.36 upbm affinity estimate (log intensity, higher = more binding, comparable within an allelic series)"
CGCCCACG,binding signal,MSX2 [3],"9.47 upbm affinity estimate (log intensity, higher = more binding, comparable within an allelic series)"
same,binding signal,MSX2 [4],"9.54 upbm affinity estimate (log intensity, higher = more binding, comparable within an allelic series)"
same,binding signal,MSX2 [5],"9.52 upbm affinity estimate (log intensity, higher = more binding, comparable within an allelic series)"
ATTAACAC,binding signal,MSX2 [3],"11.3 upbm affinity estimate (log intensity, higher = more binding, comparable within an allelic series)"
same,binding signal,MSX2 [4],"12.1 upbm affinity estimate (log intensity, higher = more binding, comparable within an allelic series)"
same,binding signal,MSX2 [5],"11.8 upbm affinity estimate (log intensity, higher = more binding, comparable within an allelic series)"
AGCGGGGC,binding signal,MSX2 [3],"9.48 upbm affinity estimate (log intensity, higher = more binding, comparable within an allelic series)"
same,binding signal,HOXD13 [6],"9.49 upbm affinity estimate (log intensity, higher = more binding, comparable within an allelic series)"
same,binding signal,HOXD13 [7],"9.31 upbm affinity estimate (log intensity, higher = more binding, comparable within an allelic series)"
same,binding signal,MSX2 [4],"9.55 upbm affinity estimate (log intensity, higher = more binding, comparable within an allelic series)"
same,binding signal,HOXD13 [8],"9.49 upbm affinity estimate (log intensity, higher = more binding, comparable within an allelic series)"
same,binding signal,MSX2 [5],"9.55 upbm affinity estimate (log intensity, higher = more binding, comparable within an allelic series)"
ATGGAAAT,binding signal,MSX2 [3],"10.4 upbm affinity estimate (log intensity, higher = more binding, comparable within an allelic series)"
same,binding signal,MSX2 [4],"10.7 upbm affinity estimate (log intensity, higher = more binding, comparable within an allelic series)"
same,binding signal,MSX2 [5],"10.6 upbm affinity estimate (log intensity, higher = more binding, comparable within an allelic series)"
GTAATCAA,binding signal,MSX2 [3],"11.1 upbm affinity estimate (log intensity, higher = more binding, comparable within an allelic series)"
same,binding signal,HOXA2,"13.1 upbm affinity estimate (log intensity, higher = more binding, comparable within an allelic series)"
CCCCTACG,binding signal,MSX2 [3],"9.54 upbm affinity estimate (log intensity, higher = more binding, comparable within an allelic series)"
same,binding signal,MSX2 [4],"9.48 upbm affinity estimate (log intensity, higher = more binding, comparable within an allelic series)"
same,binding signal,MSX2 [5],"9.63 upbm affinity estimate (log intensity, higher = more binding, comparable within an allelic series)"
ATAATCAC,binding signal,MSX2 [3],"11.1 upbm affinity estimate (log intensity, higher = more binding, comparable within an allelic series)"
AGCGGCCT,binding signal,MSX2 [3],"9.45 upbm affinity estimate (log intensity, higher = more binding, comparable within an allelic series)"
same,binding signal,MSX2 [4],"9.32 upbm affinity estimate (log intensity, higher = more binding, comparable within an allelic series)"
same,binding signal,MSX2 [5],"9.44 upbm affinity estimate (log intensity, higher = more binding, comparable within an allelic series)"
CCCTAGCG,binding signal,MSX2 [3],"9.48 upbm affinity estimate (log intensity, higher = more binding, comparable within an allelic series)"
same,binding signal,MSX2 [4],"9.29 upbm affinity estimate (log intensity, higher = more binding, comparable within an allelic series)"
same,binding signal,PROP1 [9],"6.52 upbm affinity estimate (log intensity, higher = more binding, comparable within an allelic series)"
same,binding signal,PROP1 [10],"6.7 upbm affinity estimate (log intensity, higher = more binding, comparable within an allelic series)"
same,binding signal,VAX1 [11],"6.79 upbm affinity estimate (log intensity, higher = more binding, comparable within an allelic series)"
same,binding signal,PROP1 [12],"6.73 upbm affinity estimate (log intensity, higher = more binding, comparable within an allelic series)"
same,binding signal,MSX2 [5],"9.37 upbm affinity estimate (log intensity, higher = more binding, comparable within an allelic series)"
same,binding signal,VAX1 [13],"7.2 upbm affinity estimate (log intensity, higher = more binding, comparable within an allelic series)"
same,binding signal,VAX1 [14],"6.92 upbm affinity estimate (log intensity, higher = more binding, comparable within an allelic series)"
CCTGAGCC,binding signal,MSX2 [3],"9.54 upbm affinity estimate (log intensity, higher = more binding, comparable within an allelic series)"
same,binding signal,MSX2 [4],"9.53 upbm affinity estimate (log intensity, higher = more binding, comparable within an allelic series)"
same,binding signal,MSX2 [5],"9.53 upbm affinity estimate (log intensity, higher = more binding, comparable within an allelic series)"
CCTGTGCC,binding signal,MSX2 [3],"9.49 upbm affinity estimate (log intensity, higher = more binding, comparable within an allelic series)"
same,binding signal,MSX2 [4],"9.41 upbm affinity estimate (log intensity, higher = more binding, comparable within an allelic series)"
same,binding signal,PROP1 [9],"6.6 upbm affinity estimate (log intensity, higher = more binding, comparable within an allelic series)"
same,binding signal,PROP1 [10],"6.69 upbm affinity estimate (log intensity, higher = more binding, comparable within an allelic series)"
same,binding signal,PROP1 [12],"6.62 upbm affinity estimate (log intensity, higher = more binding, comparable within an allelic series)"
same,binding signal,MSX2 [5],"9.42 upbm affinity estimate (log intensity, higher = more binding, comparable within an allelic series)"
GAAGCAGC,binding signal,MSX2 [3],"9.64 upbm affinity estimate (log intensity, higher = more binding, comparable within an allelic series)"
same,binding signal,MSX2 [4],"9.57 upbm affinity estimate (log intensity, higher = more binding, comparable within an allelic series)"
same,binding signal,VAX1 [11],"7.06 upbm affinity estimate (log intensity, higher = more binding, comparable within an allelic series)"
same,binding signal,MSX2 [5],"9.57 upbm affinity estimate (log intensity, higher = more binding, comparable within an allelic series)"
same,binding signal,VAX1 [13],"7.19 upbm affinity estimate (log intensity, higher = more binding, comparable within an allelic series)"
same,binding signal,VAX1 [14],"6.96 upbm affinity estimate (log intensity, higher = more binding, comparable within an allelic series)"
CCTGACTC,binding signal,MSX2 [3],"9.6 upbm affinity estimate (log intensity, higher = more binding, comparable within an allelic series)"
same,binding signal,MSX2 [4],"9.49 upbm affinity estimate (log intensity, higher = more binding, comparable within an allelic series)"
same,binding signal,MSX2 [5],"9.54 upbm affinity estimate (log intensity, higher = more binding, comparable within an allelic series)"
CAGGGCCA,binding signal,MSX2 [3],"9.52 upbm affinity estimate (log intensity, higher = more binding, comparable within an allelic series)"
same,binding signal,MSX2 [4],"9.57 upbm affinity estimate (log intensity, higher = more binding, comparable within an allelic series)"
same,binding signal,MSX2 [5],"9.56 upbm affinity estimate (log intensity, higher = more binding, comparable within an allelic series)"
ATGATTAC,binding signal,MSX2 [3],"10.9 upbm affinity estimate (log intensity, higher = more binding, comparable within an allelic series)"
CCTACGGC,binding signal,MSX2 [3],"9.61 upbm affinity estimate (log intensity, higher = more binding, comparable within an allelic series)"
same,binding signal,ALX1 [15],"6.56 upbm affinity estimate (log intensity, higher = more binding, comparable within an allelic series)"
same,binding signal,ALX1 [16],"6.66 upbm affinity estimate (log intensity, higher = more binding, comparable within an allelic series)"
same,binding signal,MSX2 [4],"9.61 upbm affinity estimate (log intensity, higher = more binding, comparable within an allelic series)"
same,binding signal,MSX2 [5],"9.63 upbm affinity estimate (log intensity, higher = more binding, comparable within an allelic series)"
same,binding signal,ALX1 [17],"6.68 upbm affinity estimate (log intensity, higher = more binding, comparable within an allelic series)"
GCCAGGAC,binding signal,MSX2 [3],"9.69 upbm affinity estimate (log intensity, higher = more binding, comparable within an allelic series)"
same,binding signal,MSX2 [4],"9.71 upbm affinity estimate (log intensity, higher = more binding, comparable within an allelic series)"
same,binding signal,MSX2 [5],"9.76 upbm affinity estimate (log intensity, higher = more binding, comparable within an allelic series)"
TCCGCGGA,binding signal,MSX2 [3],"9.48 upbm affinity estimate (log intensity, higher = more binding, comparable within an allelic series)"
same,binding signal,MSX2 [4],"9.54 upbm affinity estimate (log intensity, higher = more binding, comparable within an allelic series)"
same,binding signal,VAX1 [11],"7.16 upbm affinity estimate (log intensity, higher = more binding, comparable within an allelic series)"
same,binding signal,MSX2 [5],"9.53 upbm affinity estimate (log intensity, higher = more binding, comparable within an allelic series)"
same,binding signal,VAX1 [13],"7.5 upbm affinity estimate (log intensity, higher = more binding, comparable within an allelic series)"
same,binding signal,VAX1 [14],"7.45 upbm affinity estimate (log intensity, higher = more binding, comparable within an allelic series)"
GAGCCGAC,binding signal,MSX2 [3],"9.44 upbm affinity estimate (log intensity, higher = more binding, comparable within an allelic series)"
same,binding signal,MSX2 [4],"9.46 upbm affinity estimate (log intensity, higher = more binding, comparable within an allelic series)"
same,binding signal,VAX1 [11],"7.12 upbm affinity estimate (log intensity, higher = more binding, comparable within an allelic series)"
same,binding signal,MSX2 [5],"9.31 upbm affinity estimate (log intensity, higher = more binding, comparable within an allelic series)"
same,binding signal,VAX1 [13],"7.21 upbm affinity estimate (log intensity, higher = more binding, comparable within an allelic series)"
same,binding signal,VAX1 [14],"7.3 upbm affinity estimate (log intensity, higher = more binding, comparable within an allelic series)"
CGCTCAGC,binding signal,MSX2 [3],"9.48 upbm affinity estimate (log intensity, higher = more binding, comparable within an allelic series)"
same,binding signal,MSX2 [4],"9.57 upbm affinity estimate (log intensity, higher = more binding, comparable within an allelic series)"
same,binding signal,MSX2 [5],"9.59 upbm affinity estimate (log intensity, higher = more binding, comparable within an allelic series)"
